{
  "source": "ChEMBL document CHEMBL3988442",
  "about": "“University of Dundee, Small-Polar-MMV Screening Library” (2021)",
  "note": "The whole screen tested about 48,000 compounds, of which about 13,000 (27%) showed an effect of 50% or more. The list shows a part of the results.",
  "data": [
    {"test_system": "Wolbachia pipientis", "assay": "Anti-Wolbachia Cell-Based Screen", "assay_type": "functional", "set-up": "scale not given: in the data most compounds retested in dose-response had high values", "conditions": "5 µM", "units": {"Percent Effect": "%"}, "values": [
      {"smiles": "CCC(=O)CNC(=O)CCn1nc2ccccn2c1=O", "Percent Effect": -17.3},
      {"smiles": "CCc1nc(CN(C)Cc2ncc(-c3cccs3)o2)cs1", "Percent Effect": -9.321},
      {"smiles": "CN(C)C(=O)CN1CCO[C@H]2CN(Cc3cccc(F)c3)C[C@H]21", "Percent Effect": 99.44},
      {"smiles": "CCc1ccc(C2CCCCCN2C(=O)CNC(=O)C2CC2)o1", "note": "(centres undefined)", "Percent Effect": -5.222},
      {"smiles": "CCOc1ccccc1N1CCN(c2nnc(C)o2)CC1", "Percent Effect": 100.3},
      {"smiles": "Cc1noc(C)c1CNC(=O)N(C1CC1)C(C)c1ccco1", "note": "(centres undefined)", "Percent Effect": -2.539},
      {"smiles": "COC(=O)c1ccc(C(=O)NCc2nn(C)c3c2COCC3)cc1", "Percent Effect": 116.6},
      {"smiles": "O=C(N[C@@H]1CCNC[C@H]1O)c1ccc(F)c(Cl)c1", "Percent Effect": -18.82},
      {"smiles": "CN1CCN(CC2CC2)C(=O)c2cnc(N3CCCC3)nc21", "Percent Effect": -1.77},
      {"smiles": "O=C(Nc1cccnc1)[C@H]1CO[C@H]2CCN(c3ncc(F)cn3)C[C@H]2C1.O=C(O)C(F)(F)F.O=C(O)C(F)(F)F", "Percent Effect": -5.908},
      {"smiles": "CN1CCC(c2nnc3n2CCN(S(=O)(=O)c2ccccc2Cl)C3)CC1", "Percent Effect": 149.5},
      {"smiles": "CCCSCC(=O)N1CCC2(CC1)CC(c1ccccc1)CN(C)C2", "note": "(centres undefined)", "Percent Effect": -4.07},
      {"smiles": "O=C(c1ccc(-n2ccnc2)nn1)N1CCCC1CCc1ccccc1", "note": "(centres undefined)", "Percent Effect": 7.406},
      {"smiles": "COCCOCC(=O)Nc1ccc(F)cc1C", "Percent Effect": 92.33},
      {"smiles": "O=C(C1CCCN(CCc2ccc3c(c2)CCO3)C1)N1CCCC1", "note": "(centres undefined)", "Percent Effect": 96.85},
      {"smiles": "CCc1c(C(=O)N2CCC3(CC(=O)NC3=O)C2)csc1C", "note": "(centres undefined)", "Percent Effect": 4.433},
      {"smiles": "O=C(O)C(F)(F)F.O=C(O)C(F)(F)F.c1cc(CN2CCCC3(COCCN(Cc4c[nH]nn4)C3)C2)cs1", "note": "(centres undefined)", "Percent Effect": -3.228},
      {"smiles": "Cc1cc(C(=O)N2C[C@@H](CN3CCCCC3)[C@@H](CO)C2)ccc1O", "Percent Effect": -7.322},
      {"smiles": "CC(C)(O)CN1CCN(C(=O)c2sccc2C2CC2)CC1", "Percent Effect": -8.363},
      {"smiles": "Cc1occc1CNC(=O)N(CCCO)C1CCc2ccccc21", "note": "(centres undefined)", "Percent Effect": -0.08809},
      {"smiles": "CSCCc1nc(-c2ccc3c(c2)OCO3)n(C)n1", "Percent Effect": -7.384},
      {"smiles": "O=C(c1ccc(Cl)cc1)N1CCC(N2CCOC2=O)CC1", "Percent Effect": 107.7},
      {"smiles": "CCSCc1cccc(NC2CCN(C)C2=O)c1", "note": "(centres undefined)", "Percent Effect": -4.409},
      {"smiles": "CCOc1ccc(CNCCCn2ccnc2)cc1Cl.Cl.Cl", "Percent Effect": 1.454},
      {"smiles": "O=C(O)C(F)(F)F.O=C([C@@H]1COC[C@H]2CN(C3CCCC3)C[C@H]21)N1CCC(F)CC1", "Percent Effect": -0.4691},
      {"smiles": "Cc1nc(CN2CCC3(CCCN(Cc4cccnc4)C3)C2=O)cs1.O=C(O)C(F)(F)F.O=C(O)C(F)(F)F.O=C(O)C(F)(F)F", "note": "(centres undefined)", "Percent Effect": 115.5},
      {"smiles": "Cc1nc(CNC(=O)CCN2CCN(c3ccccc3)CC2)oc1C", "Percent Effect": 0.8962},
      {"smiles": "Cc1csc(N2CCCN(C(=O)C3(C#N)CCCCC3)CC2)n1", "Percent Effect": -2.808},
      {"smiles": "CNc1cc2c(nn1)CCN(C(=O)c1coc(Br)c1)C2", "Percent Effect": 117.2},
      {"smiles": "CSc1ncc(Cl)c(C(=O)NC(Cc2ccccc2)C(=O)O)n1", "note": "(centres undefined)", "Percent Effect": 98.91},
      {"smiles": "c1cnn(CC2CCCCN2c2ncnc3sccc23)c1", "note": "(centres undefined)", "Percent Effect": -1.869},
      {"smiles": "O=C(NS(=O)(=O)c1ccc2c(c1)OCCO2)c1ccc(Br)cc1F", "Percent Effect": -2.402},
      {"smiles": "CCc1c(C(=O)Nc2ccc(F)c(C(=O)NC)c2)cnn1CC(C)C", "Percent Effect": 115.2},
      {"smiles": "CC(=O)NCCNc1nc(-c2ccccn2)nc2c1c(C)nn2C", "Percent Effect": -13.51},
      {"smiles": "O=C(O)C(F)(F)F.O=C(O)C(F)(F)F.c1cnc(N2CCCC3(CN(CC4CCOCC4)CCO3)C2)cn1", "note": "(centres undefined)", "Percent Effect": -4.594},
      {"smiles": "CCOCCC(=O)N(C)Cc1noc(C(C)C)n1", "Percent Effect": -6.768},
      {"smiles": "O=C(O)C(F)(F)F.O=S(=O)(C1CC1)N1CCC2(CN(c3ccccn3)C2)C1", "Percent Effect": 2.12},
      {"smiles": "CCC1c2ccsc2CCN1C(=O)NCc1cc[nH]n1", "note": "(centres undefined)", "Percent Effect": 5.553},
      {"smiles": "CC(O)c1cn(CC2CCN(C(=O)c3cccc(N(C)C)c3)CC2)nn1", "note": "(centres undefined)", "Percent Effect": -11.02},
      {"smiles": "CNS(=O)(=O)c1csc(C(=O)N(C)Cc2ccccc2C)c1", "Percent Effect": -9.289},
      {"smiles": "O=S1(=O)COCCN1CCOc1ccccc1", "Percent Effect": -11.75},
      {"smiles": "CCNC(=O)[C@@H]1C[C@H](NC(=O)c2cncnc2C)CN1CCCSC", "Percent Effect": -8.18},
      {"smiles": "Cc1cc(OCc2cccc(F)c2)ccc1NC(=O)C(C)NC(N)=O", "note": "(centres undefined)", "Percent Effect": -0.2467},
      {"smiles": "CN(CCO)Cc1nnc(C2CCN(C(=O)CN3CCCC3)CC2)n1C", "Percent Effect": -20.27},
      {"smiles": "C[C@@H]1CN(C(=O)CCCn2nnc(-c3ccc(F)cc3)n2)C[C@]1(C)O", "Percent Effect": 1.392},
      {"smiles": "CC[C@H](CO)NC(=O)c1coc(COc2ccccc2F)n1", "Percent Effect": -31.99},
      {"smiles": "COCCN(CC1CCCN(C2Cc3ccccc3C2)C1)C(=O)COC", "note": "(centres undefined)", "Percent Effect": -1.224},
      {"smiles": "Cc1ccc(NC(=O)c2cccc(N(C)C)c2)nc1", "Percent Effect": -7.622},
      {"smiles": "CNS(=O)(=O)c1cccc(C(C)NCc2ccccc2OC)c1", "note": "(centres undefined)", "Percent Effect": -4.064},
      {"smiles": "Cc1nnnn1CCC(=O)N1CCC2(CCC(=O)N(CC3CC3)C2)CC1", "Percent Effect": 115.6},
      {"smiles": "CCn1ncc2c1NC(=O)CC2c1cnc(NCc2ccccc2)nc1", "note": "(centres undefined)", "Percent Effect": 4.243},
      {"smiles": "Cc1cnn(CC2CCCN2C(=O)CCc2nc3ccccc3[nH]2)c1", "note": "(centres undefined)", "Percent Effect": 1.047},
      {"smiles": "Cc1nc(NC2CCCC2)cc(C2CCN2C(=O)c2ccccc2)n1", "note": "(centres undefined)", "Percent Effect": 4.339},
      {"smiles": "O=C([C@@H]1CCCN1c1nccc(Nc2ccccc2)n1)N1CCCCC1", "Percent Effect": 107.6},
      {"smiles": "O=S(=O)(C1CC1)N1CCc2ncnc(-c3ccc(F)cc3)c2CC1", "Percent Effect": 10.52},
      {"smiles": "COc1ccccc1CC(=O)N1CCC(NCc2c[nH]nc2C)CC1", "Percent Effect": 3.473},
      {"smiles": "CN(C)C(=O)c1cccnc1SCc1ccccc1C#N", "Percent Effect": 100.1},
      {"smiles": "CS(=O)(=O)NCCCNc1ccc(C(F)(F)F)cc1C#N", "Percent Effect": -7.983},
      {"smiles": "CN(Cc1cnn(C)c1)S(=O)(=O)N1CCCCC1", "Percent Effect": -3.727},
      {"smiles": "CC(C(=O)Nc1ccnn1C(C)C)N1CCCN(c2nccs2)CC1", "note": "(centres undefined)", "Percent Effect": 10.48},
      {"smiles": "CC(=O)N(Cc1c(F)cccc1F)C1CCCC1", "Percent Effect": -1.576},
      {"smiles": "CC(C)Cc1cc(C(=O)NCC2CCCN(Cc3ccco3)C2)on1", "note": "(centres undefined)", "Percent Effect": 50.17},
      {"smiles": "Cc1ccc(CN2CCC[C@]3(C(=O)O)CN(C)C[C@@H]3C2)s1.O=C(O)C(F)(F)F.O=C(O)C(F)(F)F", "Percent Effect": 119.8},
      {"smiles": "Cc1cn([C@H]2CCNC[C@]2(C)O)c(=O)[nH]c1=O", "Percent Effect": 91.37},
      {"smiles": "NC1CCN(C2CCN(c3ccc(-c4ccco4)cc3)CC2)CC1", "Percent Effect": -26.06},
      {"smiles": "Cc1cnn(CC2CCCN2Cc2nc3ccccc3nc2C)c1", "note": "(centres undefined)", "Percent Effect": 3.797},
      {"smiles": "CN(C(=O)c1ccccc1F)[C@@H]1CC[C@@H](O)[C@@H]1O", "Percent Effect": 107.7},
      {"smiles": "Cc1ccc(-n2cc(CN3CCN(C)[C@@H]4CS(=O)(=O)C[C@@H]43)cn2)cc1", "Percent Effect": 6.274},
      {"smiles": "CN(Cc1cccs1)C(=O)CN1CCCC1Cn1cncn1", "note": "(centres undefined)", "Percent Effect": 4.485}
    ]}
  ]
}
